Bioassay records (PubChem BioAssay)
ADAM17 inh: ADAM17 inhibition, QFRET primary screen | P78536 | actives 0.83% (n = 370,000) | inhibition, % at 6.95 µM | recombinant ADAM17, EDANS/DABCYL FRET peptide cleavage | AID 720648;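 active = inhibition above the mean of compounds lying between control limits plus 3 SD, set per campaign, cut at about 8.5% in these data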;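 also: 0% = DMSO-only wells as the low control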
Target sequence (P78536 215-824 limits assumed): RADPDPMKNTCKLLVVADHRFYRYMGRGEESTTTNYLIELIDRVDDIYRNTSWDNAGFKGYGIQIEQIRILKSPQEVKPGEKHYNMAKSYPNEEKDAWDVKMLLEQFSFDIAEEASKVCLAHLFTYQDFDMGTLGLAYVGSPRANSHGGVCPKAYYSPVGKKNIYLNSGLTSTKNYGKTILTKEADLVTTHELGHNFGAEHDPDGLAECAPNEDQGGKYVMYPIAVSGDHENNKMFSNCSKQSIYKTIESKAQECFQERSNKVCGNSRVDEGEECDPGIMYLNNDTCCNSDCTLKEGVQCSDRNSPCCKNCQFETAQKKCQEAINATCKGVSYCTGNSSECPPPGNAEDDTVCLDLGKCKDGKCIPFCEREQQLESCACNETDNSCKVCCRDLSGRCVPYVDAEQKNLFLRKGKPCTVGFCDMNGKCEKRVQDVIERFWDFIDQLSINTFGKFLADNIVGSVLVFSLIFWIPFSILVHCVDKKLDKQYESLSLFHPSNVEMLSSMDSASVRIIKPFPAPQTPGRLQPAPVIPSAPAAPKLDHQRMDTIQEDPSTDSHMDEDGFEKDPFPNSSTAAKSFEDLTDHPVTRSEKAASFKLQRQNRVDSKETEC
ADAM10 inh: ADAM10 inhibition, QFRET primary screen; O14672; recombinant ADAM10, EDANS/DABCYL FRET peptide cleavage, 3 h; inhibition, % at 7 µM; actives 0.62% (n = 370,000); AID 720582;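 active = inhibition above a per-campaign cutoff equal to the mean of compounds falling between control-based bounds plus 3 SD, cut at about 20% in these data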;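 also: 0% = DMSO wells while the 100% control is not disclosed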
KLK7 zymogen act: activates the human kallikrein-7 zymogen. P49862. purified proKLK7, EDANS-DABCYL substrate fluorescence; 100% is mature enzyme control, 0% vehicle. activation, % at 7 µM. actives 0.9% (n = 370,000);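 active = activation above the mean of all tested compounds plus 3 SD, computed per campaign excluding outliers beyond control limits, cut at about 13% in these data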
V-ATPase pH: regulators of yeast V-ATPase proton transport | S. cerevisiae, pHLuorin cytosolic pH fluorescence | response, % at 10 µM | actives 0.37% (n = 350,000) | AID 504577; in the data active = response mostly above about 7.3%, no sharp cut-off; inactive = mostly below about 5.4%; also: actives read high
ADAM10 ctr: counter-screen for ADAM17 exosite inhibitors: inhibitors of human ADAM10; recombinant ADAM10, EDANS/DABCYL FRET peptide cleavage, 3 h; shares compounds with ADAM17 inh; inhibition, % at 6.95 µM; actives 47% (n = 2,900);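 active = mean inhibition over the triplicate runs exceeds the activity threshold set in the earlier primary screen, cut at about 20% in these data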;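 also: 0% = DMSO wells and 100% = marimastat wells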
ADAM17 confirm: confirmation of inhibitors of human ADAM17; shares compounds with ADAM17 inh; recombinant ADAM17, EDANS/DABCYL QFRET peptide cleavage; inhibition, % at 6.95 µM; actives 65% (n = 2,900); AID 743257;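 active = mean inhibition across replicates above the hit cutoff set in the primary screen, cut at about 8.5% in these data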;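 also: 0% = DMSO wells and 100% = marimastat wells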
* hit, by the source's call; i = inactive; . = no result given. Rows were chosen to be rich in hits. Some 2.3% of all compounds tested hit in one or more screens of this group.

SMILES	ADAM17 inh	ADAM10 inh	KLK7 zymogen act	V-ATPase pH	ADAM10 ctr	ADAM17 confirm
CC1CCN(C(=O)c2ncn3c2C(=O)NC[C@@H]3C)CC1	-1.5	-11.9	-0.4	.	.	.
O=[N+]([O-])c1c(Nc2ccccc2)ccc2nonc12	-0.7	4.9	0.4	-3.1	.	.
CC(C)CNC(=O)CN1c2cccc3cccc(c23)S1(=O)=O	-73.5	-218.2	7.8	-0.3	.	.
COc1ccc(-c2cn3cccnc3n2)cc1NC(=O)C(C)C	-153.3	i	8.3	-0.3	.	.
Cc1ccc(NC(=O)CSc2nnc(-c3ccccc3F)n2-c2ccccc2)c(C)c1	2.3	4.5	0.0	.	.	.
CN(C)c1ccc(-c2csc(C(C)(O)c3ccc(F)c(F)c3)n2)cc1 (stereo not given)	13.2*	5.6	0.2	.	10.9	5.0
CC(C)(C)c1ccc(-c2cc(NC(=O)Cc3c[nH]c4ccccc34)ccc2Nc2cccnc2)cc1	1.9	-5.1	-0.5	.	.	.
Cc1ccc(-c2nnc(NC(=O)c3ccco3)o2)c(C)c1	-2.7	0.1	0.3	0.0	.	.
CCCN(CCC)CCNC(=O)c1cc2c(=O)n(C)c3ccccc3c2n1C	-19.4	-87.3	0.9	2.7	.	.
O=C(NC1CCCCN(Cc2cccc(Cl)c2)C1=O)c1ccc(F)c(F)c1 (stereo not given)	-2.7	-13.1	-0.5	.	.	.
CCCn1nc([N+](=O)[O-])c(C(C#N)c2nc3ccccc3s2)c(Cl)c1=O (stereo not given)	8.6*	19.7	0.1	1.9	23.5*	17.5*
O=C(Nc1ccc(Br)cc1)c1ccc(F)c(S(=O)(=O)NCc2cccs2)c1	9.3*	20.4*	0.1	0.9	25.2*	15.8*
O[C@H]1C[C@H](c2ccccc2)N(CC2CCCCC2)C[C@@H]1n1cc(C2CC2)nn1	9.0*	17.8	0.4	0.8	20.9*	12.5*
COc1ccc(CCNc2oc(COc3ccccc3F)nc2C#N)cc1OC	2.1	9.8	-0.3	2.2	.	.
CC(C)(C)OC(=O)N1CCC[C@@H]1CO	.	.	.	-0.8	.	.
CC(C)NC(=O)CC(c1ccccc1)c1cc(Br)ccc1O (stereo not given)	.	.	.	-2.5	.	.
CC/C(C)=N/Nc1nc2c(c(=O)[nH]c(=O)n2C)n1CCc1ccccc1	-31.5	-84.5	-22.9	3.4	.	.
O=C(Nc1cccc(Cl)c1)c1cccc(Oc2ccc([N+](=O)[O-])cc2Cl)c1	9.7*	16.4	-0.2	7.1	22.9*	15.1*
Cc1nn(-c2ccccc2)c(C)c1N	-0.2	-0.4	-0.8	0.8	.	.
CN(CC(=O)Nc1cccc(F)c1)CC(=O)Nc1cccc(S(=O)(=O)N2CCCCC2)c1	2.3	-2.0	0.6	-1.6	.	.
CCOc1ccc(NS(=O)(=O)c2cc(Cl)ccc2OC)cc1	12.4*	13.9	0.0	2.0	12.4	7.2
Cc1ccccc1-n1nc2c(c1NC(=O)c1ccc(S(=O)(=O)N(C)C)cc1)CSC2	13.3*	17.5	-0.7	-5.2	18.0	9.4*
CCC(C)[C@H](NC(=O)[C@@H]1CSC2c3ccccc3C(=O)N21)C(=O)NCC1CCCO1 (stereo not given in full)	11.6*	0.5	0.4	-1.4	7.2	2.7
COCCCN1C(=O)[C@H](CC(=O)NCCc2ccccc2OC)[C@]2(C(=O)OC)CCCCC=C12	-2.4	-4.9	0.2	.	.	.
C=CCn1c(SCC(=O)Nc2ccccc2OCC)nnc1-c1ccc(C(C)(C)C)cc1	5.9	5.3	-0.2	.	.	.
SMILES	ADAM17 inh	ADAM10 inh	KLK7 zymogen act	V-ATPase pH	ADAM10 ctr	ADAM17 confirm
C[C@@H](c1ccccc1)N1C[C@H](COCc2ccccc2)Oc2cc(N3CC[C@@H](O)C3)ccc2S1(=O)=O	10.4*	11.9	0.3	.	16.4	6.5
Cc1ccc(SCc2cc(=O)c3c(=O)n(-c4ccccc4)[nH]c3[nH]2)cc1	10.0*	2.1	0.4	1.9	21.6*	13.9*
CN1CC(c2ccccc2Cl)C2(COc3ccccc3C2=O)C12C(=O)Nc1ccccc12 (stereo not given)	8.9*	19.1	0.3	1.9	43.6*	25.1*
Cc1ccc(Cl)c(NC(=O)COC(=O)CNS(=O)(=O)/C=C/c2ccccc2)c1Cl	9.1*	7.0	-0.2	1.2	-4.4	1.7
Cc1ccc(-n2c(C3CC3c3ccc(Cl)cc3)n[nH]c2=S)cc1 (stereo not given)	11.5*	15.9	-0.4	-0.3	15.6	11.9*
COCCCNC(=O)C[C@H]1C[C@@]2(C(=O)OC)C(=C[C@H](C3CCCC3)O[C@@H]2C)N(Cc2ccccc2)C1=O	7.2	-1.0	-0.3	.	.	.
Cc1cc(SCC(=O)Nc2cccc(S(=O)(=O)NC3=NCCCCC3)c2)c(C)cc1Br	11.5*	14.8	0.4	1.1	27.6*	17.9*
CCOC(=O)c1ccc(N2C(=O)c3n[nH]c(C)c3C2c2ccc(OC)cc2OC)cc1 (stereo not given)	8.7*	17.4	0.1	4.2	16.2	10.2*
CN1CC(O)([C@H](Cc2ccccc2)NC(=O)OC(C)(C)C)OCC1C(=O)NCc1cccc2ccccc12 (stereo not given in full)	0.8	-0.7	.	.	.	.
Cc1c(Cl)cccc1Nc1nc(N)nc(CSc2nc3ccccc3s2)n1	9.5*	16.3	-0.5	3.9	19.6	11.0*
COc1ccc(-c2cnnn2-c2ccc(NC(=O)/C=C/c3ccc(OC)c(OC)c3)cc2)cc1	-4.7	-9.9	-12.9	0.1	.	.
Cc1cc(C)c(C)c(S(=O)(=O)N2CCSCC2)c1C	0.7	5.7	0.4	-2.1	.	.
O=S(=O)(NCCc1csc(-c2ccc(C(F)(F)F)cc2)n1)c1ccc2c(c1)OCCO2	9.3*	-2.8	-0.7	-3.4	7.5	10.4*
Nc1nnc(SCc2ccc(F)cc2)s1	-4.5	1.4	-0.1	1.9	.	.
O=C(NCCOc1ccccc1)C1Nc2ccc(C(F)(F)F)cc2C2c3ccccc3CC12 (stereo not given)	-3.3	-5.6	0.2	2.0	.	.
CC(C)(C)OC(=O)N(Cc1ccccc1)Cc1ccccc1OCc1cccc(NC(=O)C2CC2)c1	9.5*	9.0	0.0	3.8	19.9*	17.6*
COc1ccc(C(CNC(=O)c2cccc(N(C)C)c2)N2CCCC2)cc1 (stereo not given)	9.4*	2.0	0.7	-0.9	-40.8	-3.3
CCOC(=O)CN1CCC(c2cc(-c3ccc(Cl)cc3)n[nH]2)CC1	-5.3	4.5	4.2	4.5	.	.
Cc1onc(-c2ccccc2)c1C(=O)Nc1ccc(Cl)c(S(=O)(=O)N2CCOCC2)c1	11.2*	-4.5	-0.1	3.1	10.3	5.6
CCOC(=O)/C(=N/Nc1ccccc1)c1csc(Nc2ccccc2)n1	11.1*	0.8	-0.6	-1.0	10.4	8.1
